Test results taken from the supplement of paper PMC9925115.
“And” between values parts separate entries of the source, which are not always exact repeats. Equal values may be shown once. ± gives the uncertainty stated by the source.

Test system: FLX1
Assay: cell viability z-score within plate (CellTiter-Glo), mean of 3 biological replicates; higher = higher viability relative to plate (less growth inhibition)
Conditions: 2 µM; time (hr): 120
Description: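 FLX1 fibrolamellar carcinoma cells (DNAJB1-PRKACA fusion), 600 cells/well in 384-well plates, treated with a Selleck kinase inhibitor library (L1200) at 2 uM for 5 days (120 hr); viability by CellTiter-Glo. A z-score was computed within each plate and averaged over three biological replicates.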

Row | SMILES | cell viability z-score within plate
1 | Nc1ncnc2c1c(-c1cnc3[nH]ccc3c1)nn2C1CCCC1 | -0.241 ± 0.65
2 | O=C1c2ccc(Nc3ccc(F)cc3F)cc2CCc2ccc(OC[C@H](O)CO)cc21 [Skepinone-L] | -1.21 ± 0.79
3 | NC1(Cc2ccc(Cl)cc2)CCN(c2ncnc3[nH]ccc23)CC1 | -0.404 ± 1.4
4 | C=CC(=O)Nc1cc(Nc2nccc(-c3cn(C)c4ccccc34)n2)c(OC)cc1N(C)CCN(C)C [Osimertinib (AZD9291)] | -0.225 ± 0.34

Test system: FLX1 + dox-induced PRKAR1A G325D
Assay: difference in log2 fold change of viability vs plate median (dox-induced PRKAR1A G325D minus uninduced); higher = compound less effective when PKA is inhibited
Conditions: concentration: not stated (2 or 5 uM); 5 days
Description: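 For each plate a log2 fold change vs the plate median was derived, and the values without dox were subtracted from those with dox, averaged over three biological replicates.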

Row | SMILES | difference in log2 fold change of viability
5 | NC(=O)Nc1cc(-c2cccc(F)c2)sc1C(=O)N[C@H]1CCCNC1 | -0.12
6 | CNC(=O)c1ccccc1Nc1nc(Nc2ccc(N3CCOCC3)cc2OC)ncc1Cl | -1.51
7 | Nc1ncnc2c1c(-c1cnc3[nH]ccc3c1)nn2C1CCCC1 | 0.363
8 | COc1ccc(F)c(F)c1C(=O)c1cnc(NC2CCN(S(C)(=O)=O)CC2)nc1N | 0.247
9 | CN1CCC(COc2cnc(-c3cccc(Cn4nc(-c5cccc(C#N)c5)ccc4=O)c3)nc2)CC1 | -0.973
10 | CN(c1ncccc1CNc1nc(Nc2ccc3c(c2)CC(=O)N3)ncc1C(F)(F)F)S(C)(=O)=O | 0.235 and 0.428
11 | O=c1c(O)c(-c2ccc(O)c(O)c2)oc2cc(O)cc(O)c12 [Quercetin] | -0.0725
12 | COc1cc2ncnc(Nc3cccc(Cl)c3)c2cc1OC [AG-1478 (Tyrphostin AG-1478)] | 0.0422
13 | Cc1cc(Nc2cc(N3CCN(C)CC3)nc(Sc3ccc(NC(=O)C4CC4)cc3)n2)n[nH]1 [Tozasertib (VX-680, MK-0457)] | -0.00164
14 | Nc1ccc(C(=O)Nc2cccc(-c3nc(N4CCOCC4)c4oc5ncccc5c4n3)c2)cn1 | 0.262
15 | N#CC[C@H](C1CCCC1)n1cc(-c2ncnc3[nH]ccc23)cn1 | 0.145
16 | C[C@]1(O)C[C@@H](c2nc(-c3ccc4ccc(-c5ccccc5)nc4c3)c3c(N)nccn32)C1 [Linsitinib (OSI-906)] | 0.468
17 | O=C1c2ccc(Nc3ccc(F)cc3F)cc2CCc2ccc(OC[C@H](O)CO)cc21 [Skepinone-L] | 0.71
18 | O=C1NCCc2[nH]c(-c3ccncc3)cc21 | 0.179
19 | CN1CCN(c2nc(C3=C(c4c[nH]c5ccccc45)C(=O)NC3=O)c3ccccc3n2)CC1 [Sotrastaurin] | -0.157
20 | Cn1cc(/C=C2\C(=O)Nc3cccnc32)c2ccccc21 | 0.00477
21 | O=C(NC(NC(=S)Nc1ccc(F)c([N+](=O)[O-])c1)C(Cl)(Cl)Cl)C(c1ccccc1)c1ccccc1 (stereo not drawn) | 0.101

Row | SMILES | difference in log2 fold change of viability
22 | CN1CCN(CCOc2cc(OC3CCOCC3)c3c(Nc4c(Cl)ccc5c4OCO5)ncnc3c2)CC1 [Saracatinib (AZD0530)] | -1.34
23 | CNc1nc(-c2ccc3c(N)n[nH]c3c2)cc(N2C[C@@H](C(=O)NC3CCCCC3)CC[C@H]2C)n1 | 0.221
24 | C=CC(=O)Nc1cccc(Nc2nc(Nc3ccc(N4CCN(C(C)=O)CC4)cc3OC)ncc2C(F)(F)F)c1 [Rociletinib (CO-1686, AVL-301)] | -0.172
25 | O=C(NCc1cccc(O)c1)Nc1nc(-c2ccncc2)cs1 | -0.0799
26 | NC1(Cc2ccc(Cl)cc2)CCN(c2ncnc3[nH]ccc23)CC1 | 0.655
27 | C#Cc1cccc(Nc2ncnc3cc4c(cc23)OCCOCCOCCO4)c1 [Icotinib] | -0.163
28 | Cc1ccc(F)c(NC(=O)Nc2ccc(-c3cccc4[nH]nc(N)c34)cc2)c1 [Linifanib (ABT-869)] | 0.386
29 | O=C(NOC[C@H](O)CO)c1ccc(F)c(F)c1Nc1ccc(I)cc1F | -1.04
30 | O=C(Nc1cccc(Nc2ncc(Br)c(NCCc3cnc[nH]3)n2)c1)N1CCCC1 | 0.799
31 | COc1cc(CCc2cc(NC(=O)c3ccc(N4CC(C)NC(C)C4)cc3)n[nH]2)cc(OC)c1 (stereo not drawn) | -0.468
32 | Cn1cc(-c2ccc3nnc(C(F)(F)c4ccc5ncccc5c4)n3n2)cn1 | 0.158
33 | CCOc1ccn(-c2ccc(F)cc2)c(=O)c1C(=O)Nc1ccc(Oc2ccnc(N)c2Cl)c(F)c1 | 0.114
34 | COc1ccc(-c2ccc3c(N4CCOC[C@@H]4C)nc(N4CCOC[C@@H]4C)nc3n2)cc1CO | 1.55
35 | CN1CCN(S(=O)(=O)c2ccc(-c3cnc(N)c(C(=O)Nc4cccnc4)n3)cc2)CC1 | -0.529
36 | COc1ccc(-c2ccc3ncc4c(c3c2)n(-c2ccc(N3CCNCC3)c(C(F)(F)F)c2)c(=O)n4C)cn1 | 0.174
37 | O=c1cc(-c2cccc3c2Sc2ccccc2S3)oc(N2CCOCC2)c1 | 0.329
38 | COc1cc2c(c(OC)c1OC)-c1c(cc3c(c1OC)OCO3)CC(C)C(C)C2 (stereo not drawn) [Schisandrin B (Sch B)] | 0.277
